Drawing on the antibiotic and cytotoxicity screens of Wong et al. (2023), this text covers cytotoxicity call for 14 compounds.

Structures are written as SMILES. Hit rate of the full screen: of about 39,000 compounds, about 3,300 (8.5%) were called active. The sample as a whole holds a higher share of actives than the screen did.

This assay has as its system HepG2. Description: cytotoxicity call (relative viability < 0.9). The settings on record: 10 µM.
With `O=C(Nc1cccc2cccnc12)[C@@H]1[C@H](c2ccc(C(F)(F)F)cc2)CC(=O)N1C(=O)OCc1ccccc1`, the cytotoxicity call is “inactive”.

Regarding `COc1ccc(S(=O)(=O)Nc2ccc3c(c2)C(=O)N([C@H](C)CO)C[C@@H](C)[C@@H](CN(C)Cc2ccc(Oc4ccccc4)cc2)O3)cc1`, the cytotoxicity call is “inactive”.

As for `C[C@H]1CCCCO[C@@H](CN(C)Cc2ccc(C(F)(F)F)cc2)[C@@H](C)CN([C@@H](C)CO)C(=O)c2cc(NC(=O)Cc3ccccc3)ccc2O1`, the cytotoxicity call is “inactive”.

With `C[C@@H]1CN([C@H](C)CO)C(=O)c2cc(NS(=O)(=O)c3ccc(F)cc3)ccc2O[C@H]1CN(C)S(=O)(=O)c1ccc(F)cc1`, the cytotoxicity call was “inactive”.

For `C[C@H]1CN([C@@H](C)CO)C(=O)c2cc(NC(=O)Cc3ccccc3)ccc2O[C@@H]1CN(C)Cc1ccc(Oc2ccccc2)cc1`, the cytotoxicity call is “active”.

As to `COc1ccc(C=CC(=O)c2cc(O)ccc2O)cc1`, the cytotoxicity call is “active”.

As to `COc1ccc(S(=O)(=O)N(C)C[C@@H]2Oc3ncc(-c4ccccc4)cc3C(=O)N([C@H](C)CO)C[C@@H]2C)cc1`, the cytotoxicity call is “inactive”.

For the compound `O=c1ccc2cc3ccoc3cc2o1`, the cytotoxicity call is “inactive”.

`C[C@H](CO)N1C[C@H](C)[C@@H](CN(C)S(=O)(=O)c2ccc(F)cc2)Oc2ccc(NC(=O)Cn3cnnn3)cc2C1=O`: the cytotoxicity call is “inactive”.

Consider `C[C@H](CO)N1C[C@H](C)[C@H](CN(C)C)OCCCC[C@H](C)Oc2ccc(NC(=O)Nc3cccc4ccccc34)cc2C1=O`, for which the cytotoxicity call is “inactive”.

As for `COc1cccc(-c2ccc3c(c2)O[C@H](CN(C)Cc2cncnc2)[C@@H](C)CN([C@H](C)CO)S3(=O)=O)c1`, the cytotoxicity call was “inactive”.

For the compound `COc1ccc(NC(=O)N(C)C[C@@H]2OCCCC[C@H](C)Oc3ccc(NC(=O)C4CCCCC4)cc3C(=O)N([C@@H](C)CO)C[C@@H]2C)cc1`, the cytotoxicity call was “inactive”.

For the compound `C[C@@H]1CN([C@@H](C)CO)C(=O)c2cc(NC(=O)Nc3ccccc3)ccc2O[C@H]1CN(C)Cc1ccc(Oc2ccccc2)cc1`, the cytotoxicity call was “active”.

With `C[C@H](CO)N1C[C@H](C)[C@@H](CN(C)Cc2ccc(C(F)(F)F)cc2)Oc2ccc(NS(=O)(=O)c3ccc(Cl)cc3)cc2CC1=O`, the cytotoxicity call is “inactive”.
